# BJeLR lethal = kills HRASV12-expressing BJeLR cells; inhibition, % (no concentration beside the values); BJeLR (HRASV12) viability, CellTiter-Glo ATP luminescence, 48 h; 0.17% of 300,000 active; in the data active means inhibition above about 50%
# RecA splice inh = Mtb RecA intein splicing inhibition; P9WHJ3; cell-free RecA intein splicing, fluorescence; inhibition, % (test concentration not listed); 0.75% of 290,000 active; in the data active means inhibition above about 30%
# GDH-TPI counter = GDH-TPI coupled enzyme inhibition counter-screen; 1.2% of 360,000 active; AID 588335; GDH-TPI coupled enzyme counterscreen, NADH absorbance; inhibition, % at 4.8 µM; in the data active means inhibition above about 30%
# PrPC surface inh = cell surface PrPC inhibition, primary TR-FRET screen. P04156. TR-FRET read-out. inhibition, % at 13.8 µM. 0.43% of 370,000 active; in the data active means inhibition above about 24%
# Mtb FBA inh = inhibits M. tuberculosis FBA enzyme | inhibition, % at 1 µM | AID 588726 | 2.3% of 360,000 active | P9WQA3 | purified M. tuberculosis FBA, fluorescence read-out; in the data active means inhibition above about 27%
# Target sequence (P9WQA3 whole entry, looked up): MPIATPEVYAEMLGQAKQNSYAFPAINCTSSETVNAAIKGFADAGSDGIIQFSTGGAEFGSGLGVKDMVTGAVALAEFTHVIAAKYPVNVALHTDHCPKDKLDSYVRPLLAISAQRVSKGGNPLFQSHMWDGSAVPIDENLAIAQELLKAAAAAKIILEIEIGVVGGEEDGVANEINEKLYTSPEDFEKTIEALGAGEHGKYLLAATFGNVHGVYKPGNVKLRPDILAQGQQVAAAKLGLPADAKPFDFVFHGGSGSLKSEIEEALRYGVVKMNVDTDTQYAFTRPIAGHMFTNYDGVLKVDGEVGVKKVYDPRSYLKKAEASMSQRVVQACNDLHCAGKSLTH
# A number is an active result; n = inactive; x = not tested or not shown; + = active, no number. Hits are enriched below; roughly 4.2% of the tested compounds scored in any of these assays.
SMILES,BJeLR lethal,RecA splice inh,GDH-TPI counter,PrPC surface inh,Mtb FBA inh
C[C@@H]1O[C@@H](O[C@H]2C[C@@H](O)[C@]3(CO)[C@H]4[C@H](O)C[C@]5(C)[C@@H](C6=CC(=O)OC6)CC[C@]5(O)[C@@H]4CC[C@]3(O)C2)[C@H](O)[C@H](O)[C@H]1O,80.4,n,n,x,n
CCOC(=O)Cc1csc(NC(=O)c2ccc(C)o2)n1,n,n,n,n,n
COCC(=O)Nc1ccc(-c2cn3cccnc3n2)cc1,n,n,n,n,+
CCOc1ccc(Cc2onc3c2C(=O)CCC3)cc1OCC,n,n,n,n,+
CC1=CC(=NOC(=O)/C=C/c2ccccc2)C=C(C)C1=O,n,n,n,n,n
Cn1cc(/C=C(\NC(=O)c2ccccc2Cl)C(=O)NCCN2CCOCC2)c2ccccc21,n,n,n,n,n
CC1C2(C)OCC(C#N)(C(=N)O2)C1(C#N)C#N (centres undefined),n,n,x,x,x
COC(=O)Cc1c(C)c2ccc(OCc3nn[nH]n3)cc2oc1=O,n,n,n,n,189
CCC(=O)Nc1ccc(C(=O)NNC(=O)c2ccc([N+](=O)[O-])cc2)cc1,n,n,n,n,n
Nc1[nH]c(C(=O)c2ccccc2)c(-c2cccc3ccccc23)c1C(=O)c1c(-c2ccccc2)[nH]c2ccccc12,x,x,x,n,x
N[C@H]1CC[C@@H]2SC[C@@H](C(=O)O)N2C1=O,x,x,x,n,x
CCOC(=O)N1CCN(C(=O)C[C@H]2C[C@@]3(C(=O)OC)C(=C[C@H](COCc4ccccc4)O[C@@H]3C)N(Cc3ccco3)C2=O)CC1,x,x,x,n,x
CC1CN(S(=O)(=O)c2ccc(C(=O)Nc3nccs3)cc2)CC(C)O1 (centres undefined),n,n,43,n,n
O=C(O)c1cccc(-c2ccc(/C=N/Nc3ccc([N+](=O)[O-])cc3)o2)c1,n,n,33,n,n
CCOC(=O)N1CCN(C(=O)c2cc3c(=O)n4cccc(C)c4nc3s2)CC1,n,n,n,n,n
Cc1ccc(C2CCC3(CCC(=O)N3CCOC(=O)Nc3ccc(F)cc3)CC2)cc1 (centres undefined),x,x,x,n,x
COc1ccc(/C=N/Nc2ncnc3scc(-c4ccccc4)c23)cc1OC,n,n,48,n,n
CN[C@H]1C[C@H]2O[C@@](C)([C@H]1OC)n1c3ccccc3c3c4c(c5c6ccccc6n2c5c31)C(=O)NC4,107,n,x,x,x
COc1ccccc1CNC(=O)N1CCN(Cc2nc3ccccc3c(=O)[nH]2)CC1,x,x,x,n,x
COc1ccc(/C(C)=N\NC(=O)c2ccco2)cc1,x,x,x,n,x
O=C(NC1CCCCN(Cc2cccc(C(F)(F)F)c2)C1=O)c1c(F)cccc1F (centres undefined),x,x,x,n,x
O=C(Nc1ccc(-c2nc3ccccc3o2)c(O)c1)c1cc(-n2cnnc2)ccc1Cl,n,x,43,n,n
C/C(=N\NC(=O)c1ccccc1)c1ccc(N2CCOCC2)cc1,n,n,31,n,n
Nc1ccc(-c2cnc(-c3ccc(N)cc3)nc2)cc1,n,n,67,n,n
O=c1nc2scc(-c3ccccc3)n2c2ccccc12,n,n,36,n,n
SMILES,BJeLR lethal,RecA splice inh,GDH-TPI counter,PrPC surface inh,Mtb FBA inh
CC(=O)CC[C@H]1CC[C@]2(CCCN(C(=O)c3ccc4ccccc4n3)C2)O1,x,x,x,n,x
O=C(CSc1nnc(-c2cccnc2)n1-c1ccccc1)Nc1ccc(OCc2ccccc2)cc1,x,x,x,n,x
CNC(=S)N1N=C(c2cccs2)CC1c1ccc(F)cc1 (centres undefined),n,n,36,n,n
O=C(Nc1cccc2ccccc12)ON=C1CCCCC1,x,x,n,n,116
CC1(C)CC2(C)OC(=N)C1(C#N)C2(C#N)C#N (centres undefined),n,45,n,n,n
C[C@@H]1C[C@H]2[C@@H](C)C(=O)N3[C@H](c4ccccc4)[C@H](C)C[C@H]3[C@@H](C)C(=O)N2[C@@H]1c1ccccc1,x,x,x,n,x
CCc1noc2cc(-c3ccccc3)n(C)c(=O)c12,x,x,x,n,x
Cc1cccc(-c2cccc3c4c([nH]c23)[C@@H]2C[C@H](N(C)C(=O)c3cccc(Cl)c3)[C@H]([C@H](C)O)CN2CC4)c1,x,x,x,n,x
C#CCCN([C@@H](CC(C)C)C(=O)OC)S(=O)(=O)c1ccccc1Br,x,x,x,n,x
COC(=O)C[C@@H]1CC[C@H]2[C@@H](COc3ccc(NC(=O)Nc4ccccc4C)cc3C(=O)N2C)O1,x,x,x,n,x
COC(=O)[C@]12C[C@H](CC(=O)NCCc3ccccc3OC)C(=O)N(CCc3ccc(OC)c(OC)c3)C1=C[C@H](C1CCCC1)O[C@@H]2C,x,x,x,n,x
Cc1cc(=O)oc2c(CN3CCC(C)CC3)c(O)c(Cl)cc12,x,n,n,n,+
Cc1ccccc1C(=O)/C=C1\NC(=O)CS1,n,x,48,n,n
O=c1[nH]cccc1-c1nc2ccccc2n1Cc1cccc(F)c1,n,n,n,n,162
O=Cc1c(Cl)nc2ccccn12,n,n,n,n,n
COC(=O)CN(Cc1cn(Cc2ccccc2)nn1)S(=O)(=O)c1ccccc1Br,x,x,x,n,x
CC(C)(C)N(NC(=O)NCCCl)C(=O)c1ccccc1Cl,x,x,x,n,x
CO/N=C/C=C1/N(C)c2ccccc2C1(C)C,n,n,60,n,n
CC1(CC(=O)N/N=C/c2ccc(-c3cccc(C(F)(F)F)c3)o2)OCCO1,n,n,37,n,n
O=C(CC1OC(=O)c2ccccc21)c1ccco1 (centres undefined),n,n,41,n,n
CCOc1cc(/C=C2\C(=O)N(c3cccc(C(=O)O)c3)N=C2C(F)(F)F)ccc1OCC(=O)Nc1ccccc1OC,n,33,x,x,x
O=C(Nc1ccc(Cl)cc1)O[C@@H]1CC[C@@]23CCCN2C(=O)CCC[C@H]3C1,x,x,x,n,x
CC(C)NC(=O)CC1OC(=O)c2ccccc21 (centres undefined),n,n,n,n,n
COc1ccc2[nH]cc(C(C)c3ccccc3O)c2c1 (centres undefined),x,x,x,n,x
CCc1cc2c(=O)c(-c3nc4ccccc4[nH]3)coc2c(CN2CCCCC2C)c1O (centres undefined),n,n,n,n,n
SMILES,BJeLR lethal,RecA splice inh,GDH-TPI counter,PrPC surface inh,Mtb FBA inh
COc1ccc(/C=N/N=C2/NC(=O)C(c3ccccc3)S2)c(OC)c1 (centres undefined),n,n,31,n,n
O=C1Nc2ccccc2C12Nc1ccccc1-c1nc3ccccc3n12 (centres undefined),n,n,n,n,n
O=C1CSc2ccc(C(=O)Nc3cccc(S(=O)(=O)Nc4ccc(Br)cc4)c3)cc2N1,n,n,n,36,n
COc1cccc(NC(=O)c2nc3ncccn3n2)c1,n,n,n,n,n
O=C(O)c1ccc(N/N=C/c2c(F)cccc2Cl)cc1,n,n,38,n,n
O=C1CS/C(=C/C(=O)c2ccccc2)N1,n,n,44,n,n
CCCCc1c(-c2cccc(Br)c2)ncn1CCc1ccccc1OC,x,x,x,n,x
O=C(O)c1ccc(-c2ccc(/C=N/Nc3ccc([N+](=O)[O-])cc3)o2)cc1,n,n,52,n,n
O=c1oc2c(CN3CCOCC3)c(O)ccc2c2c1CCC2,x,x,n,n,+
C[C@H]1CCCN1c1ccc2c(c1)OCCCN(C1CC1)S2(=O)=O,x,x,x,n,x
CCCCNc1c(-c2ccc(-c3ccc(C(C)=O)cc3)c(OC)c2)nc2cnccn12,n,n,34,x,n
Cc1ccc2nc(NC(=O)c3cccs3)sc2c1,x,x,n,n,n
O=C(O)c1ccc(-n2cccc2/C=C2/NC(=O)N(c3ccccc3)C2=O)cc1,n,n,32,n,n
O=C(Nc1ccc(C(=O)O)cc1)/C(=C\C=C\c1ccccc1)NC(=O)c1ccccc1Cl,n,n,56,n,n
CCc1cc(=O)oc2c(CNCc3ccccc3F)c(O)c(Cl)cc12,n,n,n,n,+
NC(=O)c1c(N)[nH]c(C(=O)c2ccccc2)c1-c1ccc(Cl)cc1Cl,x,x,x,n,x

# High-throughput results from PubChem BioAssay.
